Structures are written as SMILES.

For test [1], the system named is Vero E6 infected with SARS-CoV-2. The test is described as follows: morphology score (similarity to uninfected cells); higher = more like uninfected cells. Conditions: 24 h.
The test system is the same in test [2]. The test is described as follows: SARS-CoV-2 infection rate relative to infected DMSO; higher = more infection, active = 60 or less. To be noted: 24 h.

In test [1], `Cc1ccc(/C=N/NC(=O)c2ccccc2Oc2ccccc2)o1` (10 µM) had a morphology score of 0.268. Besides, in test [2], the SARS-CoV-2 infection rate was 82.5% (inactive).
Regarding `Cc1cc(C)nc(SCC(=O)Nc2ncc(Cc3cccc4ccccc34)s2)n1` (10 µM), the morphology score in test [1] is 0.211. The SARS-CoV-2 infection rate in test [2] is 96.5% (inactive).
For `CC(=O)OCC(=O)NCCCOc1cccc(CN2CCCCC2)c1` [roxatidine-acetate] (10 µM) the same measures were 0.0141 and 110% (inactive).
Turning to `CC(NCCC(c1ccccc1)c1ccccc1)c1ccccc1` (configuration not stated) [fendiline] (10 µM), the morphology score in test [1] worked out at 0.771. Also, the SARS-CoV-2 infection rate in test [2] is 44% (active).
For `CC1Sc2c(C(=O)O)c(=O)c3cc(F)c(N4CCNCC4)cc3n21` (configuration not stated) [ulifloxacin] (10 µM) the same measures were -0.0402 and 106% (inactive).
For `O=C1/C(=C/c2ccccc2)C[C@@]2(O)[C@H]3Cc4ccc(O)c5c4[C@@]2(CCN3CC2CC2)[C@H]1O5` (0.833333 µM) the same measures were 0.732 and 23.5% (active).
For `O=C(OC[C@H]1O[C@@H](OC(=O)c2cc(O)c(O)c(OC(=O)c3cc(O)c(O)c(O)c3)c2)[C@H](OC(=O)c2cc(O)c(O)c(OC(=O)c3cc(O)c(O)c(O)c3)c2)[C@@H](OC(=O)c2cc(O)c(O)c(OC(=O)c3cc(O)c(O)c(O)c3)c2)[C@@H]1OC(=O)c1cc(O)c(O)c(OC(=O)c2cc(O)c(O)c(O)c2)c1)c1cc(O)c(O)c(OC(=O)c2cc(O)c(O)c(O)c2)c1` [tannic-acid] (10 µM) the same measures were -0.112 and 114% (inactive).
Regarding `C[C@]1(Cn2ccnn2)[C@H](C(=O)O)N2C(=O)C[C@H]2S1(=O)=O` [tazobactam] (10 µM), the morphology score in test [1] stood at 0.0668. Besides, in test [2], the SARS-CoV-2 infection rate was 108% (inactive).
With `CN(C(=O)CN(CCO)CC(=O)N(C)C(C)(C)Cc1ccccc1)C(C)(C)Cc1ccccc1` [oxethazaine] (10 µM), the morphology score in test [1] was -0.169. Moreover, the SARS-CoV-2 infection rate in test [2] was 102% (inactive).
For `CCOC(=O)c1ccc(-c2ccc(OC(=O)N(C)Cc3cccc(-c4ccncc4)c3)cc2)cc1` (10 µM) the same measures were 0.0201 and 104% (inactive).
For `CC(C)c1ccc(C(=O)N=C(N)N)cc1S(C)(=O)=O` [cariporide] (10 µM) the same measures were 0.169 and 101% (inactive).
In test [1], `NC1=NCC2c3ccccc3Cc3ccccc3N12` (configuration not stated) [epinastine] (10 µM) gave a morphology score of 0.0427. For the same compound, the SARS-CoV-2 infection rate in test [2] was 114% (inactive).
The matching figures for `O[C@H]1[C@H](O)[C@@H](O)[C@H](O)[C@@H](O)[C@H]1O` [inositol] (10 µM): -0.166 and 95.5% (inactive).
For `CC[C@H]1CN2CC[C@H]1C[C@@H]2[C@@H](O)c1ccnc2ccc(OC)cc12` [hydroquinidine] (10 µM) the same measures were 0.301 and 90% (inactive).
For `CCOc1ccc(-c2nc(-c3cccc4c3CCC4NCCO)no2)cc1OCC` (configuration not stated) (10 µM) the same measures were 0.847 and 12% (active).
The compound `CCCCc1nc(Cl)c(CO)n1Cc1ccc(-c2ccccc2-c2nnn[nH]2)cc1` [losartan] (10 µM) registered a morphology score in test [1] of 0.0837. Moreover, the SARS-CoV-2 infection rate in test [2] is 99.5% (inactive).
The matching figures for `O=C(O)COC(=O)Cc1ccccc1Nc1c(Cl)cccc1Cl` [aceclofenac] (10 µM): -0.0479 and 110% (inactive).
In turn, `COc1[nH]c2ccc(F)cc2c1C(=O)OCC1CCN(CCNS(C)(=O)=O)CC1` (10 µM) returned a morphology score in test [1] of 0.0361. Moreover, in test [2], the SARS-CoV-2 infection rate is 106% (inactive).
For `Cc1cc(-c2ccc(CC(=O)Nc3ccc(-c4cccnc4)cc3)cc2)ccn1` (10 µM) the same measures were 0.392 and 75.5% (inactive).
The matching figures for `Nc1nc(Nc2ccc(S(N)(=O)=O)cc2)nn1C(=O)c1c(F)cccc1F` (0.833333 µM): -0.114 and 120% (inactive).
The matching figures for `CCOC(CN1CCN(CC(C)C(=O)c2ccccc2)CC1)c1ccccc1` (configuration not stated) [eprazinone] (10 µM): 0.35 and 96% (inactive).
For `COc1cc([S+](C)[O-])ccc1-c1nc2cccnc2[nH]1` (configuration not stated) [sulmazole] (10 µM), the morphology score in test [1] is 0.165. Moreover, in test [2], the SARS-CoV-2 infection rate is 98.5% (inactive).
The matching figures for `Cn1nc(-c2ccc(C(F)(F)F)cc2)nc2c(=O)n(C)c(=O)nc1-2` [walrycin-B] (0.833333 µM): 0.4 and 86.5% (inactive).
The matching figures for `COc1ccc(CCN(C)CCCC(C#N)(c2cc(OC)c(OC)c(OC)c2)C(C)C)cc1OC` (configuration not stated) [gallopamil] (10 µM): 0.176 and 98% (inactive).
For `CN1CCN(c2ccc3nc(-c4c(N)c5c(F)cccc5[nH]c4=O)[nH]c3c2)CC1` [dovitinib] (10 µM) the same measures were -0.00197 and 102% (inactive).
As for `Cc1c(C)c(NCC(=O)N(C)C2CCN(Cc3ccc(C(N)=O)cc3)CC2)c(C)c(C)c1N` (10 µM), the morphology score in test [1] was 0.211. Also, the SARS-CoV-2 infection rate in test [2] is 91% (inactive).

These data come from the supplement of paper PMC13380429.
